# Screening data deposited in PubChem BioAssay by National Center for Advancing Translational Sciences (NCATS).
# ASM inhibitor: human S-ASM enzyme inhibition. 340,000 tested, 0.006% active. AID 504937. P17405. Potency, µM (doses to about 57.5 µM), inactives show top-dose activity change, negative = inhibition, hits mostly inhibitors. placental ASM, HMU-PC fluorogenic substrate, 60 min; also: potency is read from the fitted curve at half-maximal effect
# Target sequence (P17405 47-631 limits assumed): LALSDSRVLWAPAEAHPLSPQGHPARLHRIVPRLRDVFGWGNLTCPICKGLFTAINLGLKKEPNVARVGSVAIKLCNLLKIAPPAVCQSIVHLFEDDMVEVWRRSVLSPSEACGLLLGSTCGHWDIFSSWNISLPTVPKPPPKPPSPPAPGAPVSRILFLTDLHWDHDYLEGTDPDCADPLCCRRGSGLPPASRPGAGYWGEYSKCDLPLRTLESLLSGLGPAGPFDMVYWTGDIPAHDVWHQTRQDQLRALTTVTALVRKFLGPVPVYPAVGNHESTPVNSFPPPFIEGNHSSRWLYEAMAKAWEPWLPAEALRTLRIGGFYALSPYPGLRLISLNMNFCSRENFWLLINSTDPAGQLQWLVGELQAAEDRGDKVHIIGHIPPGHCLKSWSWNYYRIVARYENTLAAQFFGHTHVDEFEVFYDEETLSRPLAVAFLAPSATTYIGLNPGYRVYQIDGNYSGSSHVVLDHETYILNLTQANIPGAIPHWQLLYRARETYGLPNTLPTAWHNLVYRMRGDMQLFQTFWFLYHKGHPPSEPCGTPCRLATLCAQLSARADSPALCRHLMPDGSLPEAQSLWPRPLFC
#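 qHTS format. ASM enzyme prepared from human placenta hydrolyses the fluorogenic substrate HMU-PC0 (9 uM final) over 60 min at 37 °C after a 10 min compound preincubation.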
# IL-1B inflam inh: inhibitors of inflammasome signaling (IL-1 beta secretion) | THP-1 LPS/ATP IL-1B secretion, AlphaLISA, 16 h; active compounds read low | activity change, % at 57.5 µM | 360,000 tested, 4.7% active; in the data active = activity change below about -50%; inconclusive = mostly about -30% to -49%; also: % is scaled to controls: 0 for no effect and ±100 for the full control effect
#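 Secreted IL-1B measured by AlphaLISA bead assay after 16 h compound exposure of THP-1 cells; compounds (final up to 57.5 uM) added 1 h before LPS (250 ng/mL) and ATP (1.25 mM) stimulation; lower signal means less secretion.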
# DT40 TDP1 no CPT: qHTS for Inhibitors of human tyrosyl-DNA phosphodiesterase 1 (TDP1): qHTS in cells in absence of CPT. AID 686978, 2013. DT40 Tdp1-/- hTDP1 cells, no CPT, ATP luminescence, 48 h. Potency, µM (titrated, usually from 46.2 µM), without a hit: at the top dose activity change, negative = growth inhibition, usual class: inhibitors. 420,000 tested, 15% active; also: potency is read from the fitted curve at half-maximal effect; % is scaled to controls: 0 for no effect and ±100 for the full control effect; nearly all actives have a fitted effect of over 55% in size
#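 Camptothecin absent (DMSO only). Human TDP1-complemented DT40 knockout cells, 400 cells/well, 37 °C for minimum 48 hr; ATP measured via CellTiter-Glo, 30 min dark incubation, luminescence.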
# TGFb inhibitor: inhibitors of TGF-b signaling; HepG2 CAGA-GFP TGF-b/SMAD3 reporter, GFP fluorescence, 18 h; TGF-beta stimulated, 500 pg/mL final; Potency, µM (top dose mostly 46.1 µM), for inactives: top-dose activity, negative = inhibition, actives largely listed as inhibitors; 410,000 tested, 1.2% active; AID 588855; also: potency is read from the fitted curve at half-maximal effect; % is scaled to controls: 0 for no effect and ±100 for the full control effect; nearly all actives have a fitted effect of over 65% in size
#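 Using HEPG2 CAGA-GFP reporter cells at 1000 cells/well, we pinned test compounds, stimulated with recombinant TGF-beta (500 pg/mL final) and measured total well GFP after 18 h.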
# HepG2 viability: counter-screen for TGF-b inhibitors: cytotoxicity in HepG2 cells. HepG2 CAGA-GFP viability, ATP luminescence, 18 h. Potency, µM (titrated, usually from 46.1 µM), for inactives: top-dose activity change, negative = cytotoxicity, most hits filed as cytotoxic. 410,000 tested, 0.76% active. AID 588856; also: potency is read from the fitted curve at half-maximal effect
#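 HepG2 CAGA-GFP cells (1000/well, DMEM with 1% FBS) received compound, then TGF-beta at 500 pg/mL final, and were incubated 18 hours at 37 degrees C. Viability was read by CellTiter-Glo luminescence. Media-only wells were set as complete cell-killing and DMSO as no toxicity.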
# DT40 TDP1 CPT: DT40-hTDP1 cell growth loss with CPT; chicken DT40 Tdp1-/-;hTDP1 cells + 20 nM CPT, ATP luminescence, 48 h; Potency, µM (doses to about 46.2 µM), without a hit: at the highest dose activity change, negative = growth inhibition, most hits filed as inhibitors; 420,000 tested, 12% active; AID 686979; also: potency is read from the fitted curve at half-maximal effect; % is scaled to controls: 0 for no effect and ±100 for the full control effect; nearly all actives have a fitted effect of over 55% in size
#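 Chicken DT40 Tdp1-/- cells complemented with human TDP1, 400 cells/well, exposed to compounds plus 20 nM camptothecin for at least 48 h at 37 C; viability read as ATP content by CellTiter-Glo luminescence.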
# Active calls of the source: *; u = inconclusive; x = no result given. This is a sample that favours compounds with a hit; in the whole collection about 19% have one here. Unless noted, calls follow the shape of the dose curve; as a rule, active = well fitted curve in the direction sought with a large enough effect; inconclusive = small, poorly fitted or top-dose-only effect, or another doubt; inactive = no such curve, though single readings can be large; an effect the other way counts as inactive or inconclusive.
SMILES,ASM inhibitor,IL-1B inflam inh,DT40 TDP1 no CPT,TGFb inhibitor,HepG2 viability,DT40 TDP1 CPT
Cc1ccc(-c2ccc(CN3C(C)C(=O)N(Cc4cn(CC5CCCCC5)nn4)CCS3(=O)=O)cc2)cc1 (stereo not drawn),x,u,16µM*,u,-22%,16µM*
NC(=O)C(c1ccccc1)c1ccc(C(=O)c2ccccc2)cc1 (stereo not drawn),-3%,u,u,-18%,-9%,-18%
Cc1ccc2nc(SCC(=O)NC3CC3)[nH]c2c1,2%,-23,13%,-10%,-15%,-6%
Cc1nnc(Nc2ccc(S(N)(=O)=O)cc2)c2ccccc12,6%,-3,7%,29%,1%,29%
COc1ccc(N(CC(=O)N2CCN(c3cc(C)ccc3C)CC2)S(=O)(=O)c2c(C)noc2C)cc1,1%,0,13µM*,4%,8%,23µM*
CCCOc1ccc(-c2nc(N3CCCCC3)c3ccccc3n2)cc1,x,x,-19%,31%,1%,-5%
Nc1cc(=O)nc(SCC(=O)Nc2ccc(F)cc2)n1-c1ccc(Cl)cc1,x,x,-27%,0%,-18%,-3%
Cc1nc(NC(=O)c2ccco2)sc1-c1csc(Nc2ccc(Cl)cc2Cl)n1,1%,0,15µM*,-30%,-56%,23µM*
CC1(OC(=O)CCc2ccccc2)C(=O)C=C2C=C(c3ccc(C#N)cc3)N(CC3CC3)C=C2C1=O (stereo not drawn),50%,-16,u,0%,-3%,15µM*
Cc1ccc(C(=O)NCC(=O)N(C)CC(=O)Nc2c(Cl)cccc2Cl)s1,x,22,-15%,4%,4%,-39%
Cc1cccc(N2CCN(C(=O)NCc3ccc(Cl)cc3)CC2)c1,4%,-6,21µM*,18%,-13%,u
Cc1ccc(N2CC(C(=O)N3CCCCCC3)CC2=O)cc1 (stereo not drawn),2%,9,9%,0%,10%,16%
CC(C)CN(C(=O)COc1cccc(-n2cnnn2)c1)C1CCS(=O)(=O)C1 (stereo not drawn),-2%,15,-1%,22%,5%,-4%
Cc1ccsc1C(=O)NCCc1nnc2ccccn12,0%,-2,-2%,7%,1%,2%
Cc1ccc(C)c(N2CCN(C(=O)C(CC(C)C)NS(=O)(=O)c3ccc4nc(C)sc4c3)CC2)c1 (stereo not drawn),x,x,16µM*,9%,9%,u
CCSc1nc(NCCN(C)C)c2c3c(sc2n1)COC(C)(CC)C3 (stereo not drawn),8%,u,u,15%,24%,21µM*
COc1ccc(/C(C)=N/NC(=O)CNC(=O)c2cccs2)cc1OC,0%,-5,-24%,17%,0%,1%
COc1ccc(C(C)=O)cc1COC(=O)c1ccc2c(c1)OCO2,-3%,36,-18%,6%,-3%,-17%
COc1ccc(C(=O)Nc2ccc(N3CCN(C(=O)C(C)C)CC3)cc2)cc1[N+](=O)[O-],-3%,-7,12µM*,-2%,2%,u
CCOc1ccc(S(=O)(=O)NCCC(=O)N2CCN(c3ncccn3)CC2)cc1,-1%,0,u,-6%,-1%,-1%
Cc1ccc(NC(=O)NCc2cccnc2)cc1,0%,-53*,0%,6%,-2%,2%
Cc1cc(C(=O)COC(=O)c2ccc3c(c2)OCO3)c(C)n1CC1CCCO1 (stereo not drawn),-4%,14,-14%,-3%,-6%,9%
CCCCCc1nc2c(=O)n(C)c3ccccc3c2o1,-1%,-11,u,-21%,-30%,-24%
CSc1cccc(NC(=S)N2CCC(N(C)C3CCCCC3)CC2)c1,2%,-27,u,-11%,-11%,2%
CCOC(=O)C1CCCN(C(=O)c2cc(S(=O)(=O)N3CCCCC3)ccc2Cl)C1 (stereo not drawn),10%,-14,21µM*,-5%,-25%,21µM*
SMILES,ASM inhibitor,IL-1B inflam inh,DT40 TDP1 no CPT,TGFb inhibitor,HepG2 viability,DT40 TDP1 CPT
Cc1oc2c(CN3CCCC(C)C3)c(O)ccc2c(=O)c1-c1ccccc1 (stereo not drawn),89%,5,20%,4%,-6%,-4%
Cc1cccc(C2CC3(CC(C)(C)NC(=S)N3)Oc3cc(O)ccc32)c1 (stereo not drawn),-2%,-73*,13µM*,-17%,-13%,21µM*
CCCC(=O)Nc1nc2c(s1)CC(C(C)(C)C)CC2 (stereo not drawn),x,x,21µM*,18%,-29%,18µM*
CCOc1ccc(CCNC(=O)Cn2c(-c3cccs3)cc3cc(F)ccc32)cc1OCC,x,x,13µM*,u,-62%,12µM*
Cc1ccccc1CNC(=O)c1ccc(CN2CC(=O)N3CCCCC3C2=O)cc1 (stereo not drawn),x,x,-7%,u,-43%,-9%
CCOC(Cn1c(SCc2cc(C(C)=O)ccc2OC)nc2ccccc2c1=O)OCC,4%,17,-4%,2%,-32%,1%
CCCCCCCCCCCCCCCCCCNC(=O)OC1CCN(C(=O)OC[C@H](COC(=O)N(Cc2cccc[n+]2CC)C(=O)c2ccccc2OC)OC)CC1,x,x,12µM*,x,x,12µM*
O=C(c1ccc([N+](=O)[O-])o1)N1CCN(c2nc3c(Cl)cccc3s2)CC1,-7%,-79*,13µM*,u,-56%,21µM*
O=C(Cn1nnc(-c2ccccc2)c1COc1ccc2ccccc2c1)NCC1CC1,x,-9,u,u,-30%,18µM*
CCOc1ccc(NC(=O)CN2C(=O)CC(C)Sc3ccccc32)cc1 (stereo not drawn),x,x,x,-7%,-19%,x
COc1ccc(NC(=O)CSCC(=O)N2CCN(c3cccc(C(F)(F)F)c3)CC2)cc1,-4%,0,15µM*,-1%,-9%,u
Cc1ccsc1C(=O)N1CCCCCC1(C)C(=O)NCC(C)C (stereo not drawn),x,23,-2%,20%,2%,-13%
S=C(NCCc1ccccc1)N/N=C/c1c(Cl)cccc1Cl,-9%,12,16µM*,u,16%,u
CCc1ccc2c(CN3CCN(S(=O)(=O)c4ccc5c(c4)OCCO5)CC3)cc(=O)oc2c1,-5%,-2,u,-15%,-5%,-20%
